Sa RN4220 lethal – S. aureus RN4220 growth inhibition; OD600, 16 h; inhibition, % (test concentration not listed); 330,000 tested, 0.33% active; AID 1259311; in the data active = inhibition above about 85%;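 note: plate controls were untreated cells for no effect and reference antibiotic for full effect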
ugtP null kill – growth inhibition of S. aureus ugtP deletion strain; growth inhibition, % (concentration not given with the values); 330,000 tested, 0.54% active; S. aureus RN4220 ugtP deletion, OD600 growth, 16 h; in the data active = growth inhibition above about 68%;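 note: plate controls were untreated wells for no effect and antibiotic for full effect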
PriA SSB inh – K. pneumoniae PriA-SSBct interaction inhibition | AlphaScreen SSBct-PriA binding, biotinylated peptide | inhibition, % at 33 µM | 430,000 tested, 0.6% active | AID 1272365; in the data active = inhibition mostly above about 37%, no sharp cut-off; inactive = mostly below about 20%;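 note: plate controls were negative control peptide for no effect and reference peptide for full effect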
PfHsp40 rescue – restores yeast growth despite PfHsp40 toxicity. S. cerevisiae expressing PfHsp40, growth rescue, ATP luminescence. growth rescue, % at 12.5 µM. 340,000 tested, 0.68% active; in the data active = growth rescue above about 28%, passing the limit was not always enough;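 note: yeast W303a lacking pdr1 and pdr3 grown in galactose medium; growth measured after three days at 30 °C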
DUSP3 inh – DUSP3 (human) phosphatase inhibition | P51452 | recombinant VHR phosphatase, pNPP absorbance | inhibition, % at 13.3 µM | 290,000 tested, 0.52% active; in the data active = inhibition above about 50%
Target sequence (P51452 whole entry, looked up): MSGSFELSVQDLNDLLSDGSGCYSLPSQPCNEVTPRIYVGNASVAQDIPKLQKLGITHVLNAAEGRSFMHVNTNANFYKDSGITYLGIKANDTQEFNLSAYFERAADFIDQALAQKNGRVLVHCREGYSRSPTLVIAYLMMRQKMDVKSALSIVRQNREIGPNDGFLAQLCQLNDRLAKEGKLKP
Mtb hypoxia rep – Mtb hypoxia fluorescent reporter inhibition; M. tuberculosis hypoxia-regulated fluorescent reporter, fluorescence; fluorescence inhibition, % (test concentration not listed); 300,000 tested, 0.1% active; AID 1159583; in the data active = fluorescence inhibition mostly above about 23%, no sharp cut-off; inactive = mostly below about 17%
The depositor's hits bear a star; i = inactive; x = no result shown; ! = not confirmed by another sample. Most compounds without a hit are left out; they make up all but 1.8% or so of the library.

SMILES	Sa RN4220 lethal	ugtP null kill	PriA SSB inh	PfHsp40 rescue	DUSP3 inh	Mtb hypoxia rep
Cc1ccc(S(=O)(=O)NCCC(=O)O)cc1C	x	x	14	x	x	x
O=S(=O)(NCCSCc1ccc(Cl)c(Cl)c1)c1ccc2c(c1)OCCO2	-8	42	-11	42*	x	x
CCC1CCCCN1S(=O)(=O)c1ccc(C(=O)Nc2nnc(-c3ccccc3Cl)o2)cc1 (stereo unspecified)	99*	98*	-12	0	1	5
COc1cc(Cl)c(C)cc1NC(=O)CSc1cc(Cl)ccc1Cl	1	95*	-8	0	13	2
O=C1c2ccccc2C(=O)N1CCCCN(C(=O)c1ccc([N+](=O)[O-])o1)c1ccc(Cl)cc1	x	x	40*	x	x	x
CC(=O)N(C)c1ccc(NC(=S)NC(=O)/C=C/c2ccco2)cc1	1	47	-7	0	-9	10
CCN1CCN(c2oc(-c3ccccc3C)nc2S(=O)(=O)c2ccccc2)CC1	2	8	39*	0	x	7
Cc1ccn(CC(=O)NN=Cc2cc([N+](=O)[O-])ccc2O)n1	93*	83*	23	x	x	3
CC(C)(C)c1ccc(C(=O)NCc2ccsc2)cc1	x	x	-27	x	x	x
CC1CCCCN1CCCNC(=O)c1ccc(Br)cc1 (stereo unspecified)	5	5	-4	-2	58*	4
Cc1cc(NC(=O)CCCn2nc(-c3ccco3)ccc2=O)on1	x	x	-2	x	x	x
Cc1ccc2c(c1)S/C(=C\c1cccc[n+]1C)N2CCO	1	0	-4	-1	-1	10
O=C1NC2(CCCCC2)Cc2ccccc21	2	0	-6	0	8	7
O=C(c1ccc([N+](=O)[O-])o1)N1CCN(Cc2nc(-c3ccc(F)cc3)cs2)CC1	x	x	11*	x	x	x
CC(=O)Nc1ccc(S(=O)(=O)NCCn2ccnc2-c2ccccn2)c(C)c1	x	x	9	x	x	x
Cc1c(C(=O)O)cccc1-c1ccc(/C=N/Nc2ccc(Br)cc2)o1	x	x	x	355*	-11	x
COc1cccc(C=Nn2c(CO)nc3ccccc32)c1OC	5	-6	-4	x	x	6
Cc1ccc(C(=O)Nc2nnc(SCC(=O)NCc3ccco3)s2)cc1[N+](=O)[O-]	x	x	-1	x	x	x
O=C(CSc1nc2ccccc2[nH]1)NN=C/C=C\c1ccccc1[N+](=O)[O-]	98*	97*	7	x	x	6
COc1cccc(C(=O)NC(=S)Nc2ccccc2N2CCCCC2)c1	-7	89*	4	0	10	-4
O=S(=O)(Cl)c1ccc(C23CC4CC(CC(C4)C2)C3)cc1	x	x	0	x	x	x
O=C(Cn1nc2ccccc2n1)NN=Cc1cc([N+](=O)[O-])ccc1O	95*	88*	-14	x	x	6
O=C(Cn1nc(-n2ccc3ccccc32)ccc1=O)Nc1cnccn1	x	x	0	x	x	x
Cc1ccc(S(=O)(=O)[C@@H](CNC(=O)C(=O)Nc2ccccc2)c2ccco2)cc1	x	x	0	x	x	x
CCCc1nc2c([nH]1)c(=O)n(C)c(=O)n2C	3	9	-1	1	60*	-7
SMILES	Sa RN4220 lethal	ugtP null kill	PriA SSB inh	PfHsp40 rescue	DUSP3 inh	Mtb hypoxia rep
COc1ccc(CCNC(=O)N2CCC[C@H](c3nnc(-c4cccs4)o3)C2)cc1	x	x	-7	x	x	x
Cc1noc(CNC(=O)c2cc(-c3ccc(F)cc3)nn2C)n1	x	x	-12	x	x	x
c1cncc(Nc2nc(-c3cccs3)cs2)c1	-3	-7	-15	2	0	5
CCCCNC(=S)NCc1ccc2[nH]c(C)cc2c1	9	5	50*!	6	-7	-7
c1ccc(-c2ccc(OCC3CO3)cc2)cc1 (stereo unspecified)	x	x	-49	x	x	x
Cc1ccc(-c2c(NC(=O)c3ccco3)n(-c3ccc(C)c(C)c3)nc(C)c2=O)cc1	x	x	-3	x	x	x
CC1=C(C(=O)N2CCOCC2)C(c2ccc(OC(F)F)cc2)NC(=S)N1c1ccccc1 (stereo unspecified)	6	4	-20	1	53*	-4
Cc1ccc(CN2CCC(C(=O)Nc3cccc(-c4cccc(F)c4)c3)CC2)o1	3	-2	4	2	34	3
COc1cccc(-n2cc[nH]c2=S)c1	x	x	18	x	x	x
COC(=O)c1cc(C2CC2)nc2c1c(C)nn2[C@H]1CCS(=O)(=O)C1	x	x	-7	x	x	x
COc1ccc(Cn2c3nc4ccccc4nc3c3c(=O)n(Cc4ccco4)c(C)nc32)cc1	x	x	x	x	91*	x
S=C(Nc1ccccc1)Nc1ccc(OCc2ccccc2)cc1	3	-4	-5	0	20	x
C=CCN=c1scc(-c2ccccc2)n1/N=C/c1ccccn1	1	-6	i	23	15	9
Cc1ccc(Nc2c(-c3ccccn3)nc3ccc(C)cn23)cc1	100*	95*	-14	3	15	x
O=C(c1ccco1)N1CC[C@H](S(=O)(=O)Cc2ccco2)C1	x	x	-12	x	x	x
O=C(CN1CCN(c2ccccn2)CC1)Nc1ccccc1	0	-2	-6	26*	-10	x
Fc1cccc(CON=Cc2c(-c3ccccc3)nc3ccc(Cl)cn23)c1	-4	8	-5	x	x	38*
C[C@H](Oc1ccccc1)C(=O)NCCn1ccnc1-c1ncccn1	x	x	93*	x	x	x
Cn1c(=O)c(C(=O)NNC(=O)c2ccccc2F)c(O)c2ccccc21	15	-9	-5	3	7	-23
COc1cc(OC)cc(N2C(=O)CC(N3CCC(C(=O)N4CCCCC4)CC3)C2=O)c1 (stereo unspecified)	-1	-4	-7	67*	-4	-17
CS(=O)(=O)N1CC(C(=O)N2CCN(C(=O)c3ccco3)CC2)C1	x	x	80*	x	x	x
CC1(S(=O)(=O)O)CC(=O)c2ccccc2C1=O (stereo unspecified)	24	13	83*	4	13	9
Clc1ccc(C(Cn2ccnc2)OCc2csc3c(Cl)cccc23)c(Cl)c1 (stereo unspecified)	99*	96*	16	80*	x	8
C=CCC(CC(=O)NC(CO)Cc1ccccc1)C(=O)NCC(OC(=O)C(CC=C)CC(=O)OC(C)(C)C)c1ccccc1 (stereo unspecified)	6	6	x	x	x	4
O=C(Oc1cccc2ccccc12)c1ccc(Cl)c([N+](=O)[O-])c1	x	x	30	x	x	x
Cc1ccc(-n2nc3c(=O)n(CC(=O)NCc4ccc(C)o4)nc(C)c3c2C)cc1	x	x	-15	2	53*	x
O=C(Nc1nnc(-c2ccc3c(c2)CCCC3)o1)c1cccc(C(F)(F)F)c1	x	x	-33	x	x	x
O=C(NCCn1ccnc1C1CC1)Nc1cccs1	x	x	6	x	x	x
CCOc1cccc(C2c3c(oc4cc(C)c(C)cc4c3=O)C(=O)N2CCCN(C)C)c1 (stereo unspecified)	x	x	x	x	50*	x
CCS(=O)(=O)c1ccccc1C(=O)Nc1sc2c(c1C#N)CCC2	x	x	9	x	x	x
